High-throughput results deposited in PubChem by Sanford-Burnham Center for Chemical Genomics.
TROY signal inh = blocks TROY-dependent signaling in reporter cells; Q293 LMP1-TROYcd NF-kB luciferase reporter, 4 h; inhibition, % at 10 µM; 0.98% of 360,000 active;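 active = compounds whose plate-normalised and pattern-corrected inhibition of the luciferase reporter signal at the single screening dose is 50% or more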
CF NFkB block = cystic fibrosis NF-kB activation inhibition; KKLEB NF-kB-GFP reporter, PAF-induced, GFP fluorescence overnight; inhibition, % at 5 µM; 0.86% of 360,000 active;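 active = at least 50% inhibition at 5 µM, scaled per plate between neutral and stimulator controls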;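 also: PAF is a Pseudomonas aeruginosa culture filtrate used as stimulus; plate controls were PAF-stimulated DMSO wells for no effect and unstimulated DMSO wells for full effect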
Peg3 prom inh = inhibitors of Peg3 promoter; HeLa PEG-Prom luciferase reporter, luminescence, overnight; 1.7% of 360,000 active; inhibition, % at 20 µM;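 active = inhibition of at least 50% at 20 µM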
HIF-2a block = inhibitors of HIF-2a. AID 624352. 0.72% of 360,000 active. inhibition, % at 18.8 µM. 786-0 RCC cells HIF-2a reporter, luciferase luminescence, overnight;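 active = inhibition of the luminescence signal of 40% or more relative to plate controls, in a single-dose primary screen at 18.75 µM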
KKLEB tox = counter-screen for CF NF-kB inhibitors: cytotoxicity | KKLEB CF airway cells viability, ATPlite luminescence, overnight; stronger effect = lower value; cells stimulated with P. aeruginosa culture filtrate | activity change (cytotoxicity), % at 5 µM | 0.36% of 360,000 active | AID 602141;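 active = corrected activity change at or below -50% at 5 µM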
TWEAK-Fn14 inh = TWEAK-Fn14 signaling inhibition. 2% of 360,000 active. inhibition, % at 10 µM. AID 1159606. TWEAK-stimulated Fn14 reporter cells, luciferase luminescence, 8 h; in the data active = inhibition above about 50%
* marks the source's active call; other numbers are inactive results; . = no result shown; ! = not active in a repeat. Shown are actives, neighbours in structure and some others; about 4% of the full set was active somewhere.

SMILES	TROY signal inh	CF NFkB block	Peg3 prom inh	HIF-2a block	KKLEB tox	TWEAK-Fn14 inh
CCOC(=O)Cc1c(C)nc2c(-c3cccc(Br)c3)c[nH]n2c1=O	-17.8	-3.6	57.9*	2.5	-11.2	30.2
Fc1ccc(-c2noc(-c3ccc4c(c3)CCO4)n2)cc1	15.0	-0.6	-176.5	-238.1	-12.9	61.0*
COc1cc(C(=O)N/N=C/c2ccc(OC(=O)c3ccccc3Cl)cc2)ccc1O	52.5*	-18.8	5.5	-36.0	3.9	-6.2
CC(C)[N+](C)(CCOC(=O)C1c2ccccc2Oc2ccccc21)C(C)C	4.8	12.5	-21.6	16.9	-34.8	0.2
CCCCCCCCNc1ncnc2ccccc12	8.1	12.0	-9.8	-46.9	6.0	36.4
COc1ccc(C)cc1-n1cnc2sc(C)c(C)c2c1=O	-15.0	-5.3	7.0	26.0	-5.2	-12.9
CCn1c(/C=C/c2ccc(O)cc2)nc2ccccc2c1=O	20.1	7.9	4.0	-35.1	14.2	-8.1
Cc1nc2ccccc2nc1SCC(=O)c1ccccc1	42.7	17.5	-2.3	-43.9	-14.3	59.6*
CCOc1cc2c(c3c1C(c1ccccc1)N(S(=O)(=O)c1ccc(C)cc1)C3)C(=O)C=CC2=O (centres undefined)	16.3	55.7*	101.1*	67.8*	-67.4*	33.1
CCNS(=O)(=O)c1cc(OC)c(Cl)cc1OC	-4.7	-18.6	5.3	5.1	-4.4	1.0
CCOC(=O)CNC(=O)CSc1ncnc2c1cnn2-c1ccc(Cl)cc1	-9.7	11.0	-2.7	8.0	-7.7	-4.7
Cc1ccc(S(=O)(=O)N(C)c2ccc(OCC(=O)Nc3nc4ccccc4s3)cc2)cc1	24.2	-7.4	-20.4	-32.8	0.6	70.3*
Cc1cc(C)cc(Nc2nc3c([nH]2)c(=O)n(C)c(=O)n3C)c1	21.4	28.4	0.1	-18.0	15.8	27.7
COc1ccccc1-c1c(C#N)c(N)nc2c1CCc1ccccc1-2	54.3*	20.3	28.4	-18.0	3.3	72.9*
COc1ccc(C)cc1S(=O)(=O)n1c([N+](=O)[O-])cnc1C	15.5	-3.4	11.2	17.3	9.2	86.7*
COc1ccc(-c2nc3ccccn3c2Cl)cc1	2.8	-17.9	-119.9	-48.2	-31.2	52.0*
c1ccn2cc(-c3ccc4c(c3)OCCO4)nc2c1	21.0	-1.6	-29.2	2.2	-19.4	78.2*
CCN1/C(=C\C(=S)Nc2ccccc2)Sc2ccccc21	10.9	11.9	-303.4	-196.4	-9.8	18.3
CC(C)NC(=O)CCn1ccc2cc(S(=O)(=O)N3CCCC3)ccc21	-3.4	4.4	-3.0	8.5	-11.2	8.1
Cc1cccc(S(=O)(=O)Nc2ccc3c(c2)OCCO3)c1	-3.5	3.1	5.4	0.9	-0.6	18.0
Cc1c(CC(=O)NCCC(=O)O)c(=O)oc2cc3oc4c(c3cc12)CCCC4	10.6	-13.0	0.5	16.6	-3.0	-0.1
COCCn1c(C)c(C)c2c(NCCc3ccccc3)ncnc21	80.2*	8.6	15.8	-1.7	-10.8	-59.1
NNc1nc(-c2ccccc2)nc2sc3c(c12)CCCC3	72.4*	-1.7	-199.7	-90.8	-25.8	79.2*
Cc1cccc(C#CC2=CC(=O)CC(C)(C)C2)c1	-45.4	19.2	-13.7	-52.8	-4.8	-7.3
O=C(Nc1ccc(Cl)c(S(=O)(=O)N2CCOCC2)c1)c1ccc(OCC2CCCO2)cc1 (centres undefined)	76.7*	2.2	103.3*	-8.0	0.7	98.9*
SMILES	TROY signal inh	CF NFkB block	Peg3 prom inh	HIF-2a block	KKLEB tox	TWEAK-Fn14 inh
Cc1ccc(-c2csc3ncnc(SCC(N)=O)c23)cc1	35.5	23.2	18.9	11.2	6.1	1.8
COc1ccccc1C1(O)CCN(CC(=O)Nc2nc(-c3ccccc3)cs2)CC1	44.1	-15.9	9.9	-22.8	-7.7	54.8*
CCCn1nnc(NC(=O)c2ccc(Br)o2)n1	-32.6	-2.5	-17.3	-37.7	-1.4	-4.4
Cc1nnc(NC(=O)CSc2ncnc3scc(-c4ccccc4)c23)s1	21.5	17.0	11.8	22.9	1.3	-0.7
COC(=O)c1sc(-c2ccccc2)cc1NC(=O)c1ccc(F)cc1	-12.9	-0.3	-3.6	17.4	3.7	-19.5
Fc1ccc2[nH]c3c(NCc4ccccc4)ncnc3c2c1	52.1*	-4.5	20.8	26.0	-5.9	44.4
CCN1C(=O)[C@H]2[C@@H](c3ccc(SC4CCCCC4)c(OC)c3)N3CCCC[C@@]3(C(=O)OC)[C@H]2C1=O	-6.3	8.9	28.9	19.1	-0.5	13.1
O=C(c1ccc(-c2ccc([N+](=O)[O-])cc2)o1)N1CCCCCCC1	-20.8	29.9	105.4*	8.0	-6.5	11.9
COc1cc([C@@H]2CC=C(C(=O)O)[C@H](c3ccccc3F)N2S(=O)(=O)c2ccc(C)cc2)cc(OC)c1OC	0.2	12.7	-5.6	6.8	3.7	-0.3
CC(=O)Nc1ccc(OS(=O)(=O)c2cc(Cl)ccc2C)cc1	20.2	-6.9	25.8	7.4	-9.1	4.2
O=C(Nc1ccc(F)cc1)NC1(C(=O)NCc2ccco2)CCCCC1	0.6	-16.8	3.7	13.7	-79.1*	1.4
COc1ccc(-c2nc3ccccc3s2)cc1	51.5*	-15.5	7.0	10.7	-41.3	75.0*
COc1cccc(-c2ccc(SCC(=O)N3CCOCC3)nn2)c1	-10.4	-0.3	-33.0	-20.0	-0.2	0.1
CCC(C)Sc1cccc(-c2nc3ccc(Cl)cn3c2NCc2ccccc2)c1 (centres undefined)	-24.1	10.3	-34.0	-124.2	-2.0	1.7
CCN1CCN(Cc2ccc(NC(=O)c3cc(NC(=O)C(=O)c4c[nH]c5ccccc45)cc(OC)c3)cc2C(F)(F)F)CC1	-4.3	-2.1	93.6*	-85.4	6.8	75.5*!
c1ccc(CN2CCC(CNc3ncnc4ccccc34)C2)cc1 (centres undefined)	25.2	15.5	-10.7	19.2	-7.0	10.4
COc1ccc(CNC(=O)Cn2nnc(-c3ccc(NC(=O)C4CCCCC4)cc3)n2)cc1	-46.9	6.2	-67.8	-69.6	-6.9	-51.4
Cc1ccc(NN=C2c3ccccc3-c3ccccc32)cc1	51.6*	19.3	-161.0	-151.8	-8.2	39.6
COC(=O)CSc1ncnc2scc(-c3ccccc3)c12	10.4	35.0	14.1	17.3	-24.2	8.3
CCN1C(=O)CCN(C2CCCC2)c2nc(Nc3ccc(C(=O)NC4CCN(C)CC4)cc3OC)ncc21	-15.4	-156.3	66.0*	-35.5	-16.1	8.3
C/C(=N\Nc1nnc(-c2ccccc2)c(-c2ccccc2)n1)c1cccc([N+](=O)[O-])c1	-18.2	33.8	19.2	10.1	-51.3*	2.4
